Results: the supplement of paper PMC12339681
Counter-ions that a name gives are not always drawn.

The compounds below were run on PBMC-derived induced microglia-like cells (piMGLC) (assay: synaptosome phagocytic index relative to DMSO control (fraction of DMSO); higher = more phagocytosis). Settings: concentration: 10 uM (2 uM for compounds listed in Table S2); pretreatment time: 24 h; assay time: 3 h.

SMILES | synaptosome phagocytic index
O=C1Cc2cc(CCN3CCN(c4nsc5ccccc45)CC3)c(Cl)cc2N1 [Ziprasidone_(hydrochloride_monohydrate)] | 0.51
Cc1cnc(-c2cc(N3CCN(C(=O)CCS(C)(=O)=O)CC3)ncc2Cl)c(C)c1 | 0.665
OCCN1CCN(CCCN2c3ccccc3Sc3ccc(Cl)cc32)CC1 [Perphenazine] | 0.197
FC(F)(F)c1ccc(CNc2ccc(Cc3c[nH]c4ncc(Cl)cc34)cn2)cn1 [Pexidartinib_(hydrochloride)] | 0.976
C[C@]12CCCN1CC1=NNC(=O)c3cc(F)cc4[nH]c2c1c34 [Pamiparib] | 0.861
O=C(O)Cc1nn(Cc2nc3cc(C(F)(F)F)ccc3s2)c(=O)c2cscc12 | 0.982
CCCN(CCc1cccs1)[C@H]1CCc2c(O)cccc2C1 [Rotigotine] | 0.995
CCN(CC)C(=O)C1(c2ccccc2)CC1CN (stereo not drawn) [Milnacipran_(hydrochloride)] | 1.35
CCC(CC)O[C@@H]1C=C(C(=O)O)C[C@H](N)[C@H]1NC(C)=O [Oseltamivir_acid] | 0.782
CN1CCN(c2cc(-c3ccncc3)c(-c3ccc4ccccc4c3)nn2)CC1 | 0.903
C[C@@H](O[C@H]1OCCN(Cc2n[nH]c(=O)[nH]2)[C@H]1c1ccc(F)cc1)c1cc(C(F)(F)F)cc(C(F)(F)F)c1 [Aprepitant] | 1.02
COc1cc2c(N3CCN(C(=O)Nc4ccc(OC(C)C)cc4)CC3)ncnc2cc1OCCCN1CCCCC1 [Tandutinib_(hydrochloride)] | 0.778
CN1CCN2c3ncccc3Cc3ccccc3C2C1 (stereo not drawn) [Mirtazapine] | 1.1
CCCCCCCCCC(=O)OCCN1CCN(CCCN2c3ccccc3Sc3ccc(C(F)(F)F)cc32)CC1 [Fluphenazine_decanoate] | 1.03
COC(=O)/C=C/C(=O)OC [Dimethyl_fumarate] | 0.706
CN(C)C(=N)NC(=N)N [Metformin_(hydrochloride)] | 0.668
COc1c(N2CCNC(C)C2)c(F)cc2c(=O)c(C(=O)O)cn(C3CC3)c12 (stereo not drawn) [Gatifloxacin] | 0.702
C#Cc1cccc(Nc2ncnc3cc(OCCOC)c(OCCOC)cc23)c1 [Erlotinib] | 0.798
COc1cc2nc(C3CC3)nc(N3CCN(c4ccccc4OC)CC3)c2cc1OC | 0.0572
Cc1cc([C@@]23c4ccccc4C(=O)N2CCN3C(=O)c2ccc(F)c(F)c2)ccc1Cl | 0.335
N[C@H]1CONC1=O [L-Cycloserine] | 0.883
CN(C)CCOC(C)(c1ccccc1)c1ccccn1 (stereo not drawn) [Doxylamine_(succinate)] | 0.833
CNCCC=C1c2ccccc2CCc2ccccc21 [Nortriptyline_(hydrochloride)] | 0.487
